Our source for the growth sensitivity score values is the supplement of paper PMC3414501.

Structures can show the parent of a compound that is named as a salt.

For this assay, the system named is S. cerevisiae AD1-9 (efflux-pump deficient), vegetative growth in YPD. In words: growth sensitivity score (doubling time z-score vs DMSO controls); higher = slower growth, strongly negative scores also mark growth inhibition (complete suppression), active = hit call of the paper. An outline of the steps: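 Optical density of Saccharomyces cerevisiae cultures in microtiter plates was followed every 15 min for 24 hours after seeding at an OD600 of 0.065. Eight solvent-only wells were run per experiment. Growth sensitivity scores were found by subtracting the solvent-only mean from the compound mean and dividing by the solvent-only standard deviation.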
For `Cc1cn([C@H]2C=C[C@@H](CO)O2)c(=O)[nH]c1=O` [Stavudine] (stock concentration (mM, diluted 1:100): 10), the growth sensitivity score is 0.68 (inactive).
Consider `CO[C@H]1/C=C/O[C@@]2(C)Oc3c(C)c(O)c4c(c3C2=O)C2=NC3(CCN(CC(C)C)CC3)NC2=C(NC(=O)/C(C)=C\C=C\[C@H](C)[C@H](O)[C@@H](C)[C@@H](O)[C@@H](C)[C@H](OC(C)=O)[C@@H]1C)C4=O` [Rifabutin] (stock concentration (mM, diluted 1:100): 10), for which the growth sensitivity score is 1.43 (inactive).
For the compound `CC(=O)[C@]1(O)Cc2c(O)c3c(c(O)c2[C@@H](O[C@H]2C[C@H](N)[C@H](O)[C@H](C)O2)C1)C(=O)c1ccccc1C3=O` [Idarubicin hydrochloride] (stock concentration (mM, diluted 1:100): 9.3), the growth sensitivity score is 174 (active).
As for `CCC(=O)NS(=O)(=O)c1ccc(-c2c(-c3ccccc3)noc2C)cc1` [Parecoxib] (stock concentration (mM, diluted 1:100): 9.8), the figure is 0.73 (inactive); as for `Nc1nc(Cl)nc2c1ncn2[C@@H]1O[C@H](CO)[C@@H](O)[C@H]1O` [2-Chloroadenosine] (stock concentration (mM, diluted 1:100): 10), -1.1 (inactive).
Then `CC=CC(=O)N(CC)c1ccccc1C` [Crotamiton] (stock concentration (mM, diluted 1:100): 10.3), with 0.99 (inactive).
As for `Cc1onc(-c2ccccc2)c1-c1ccc(S(N)(=O)=O)cc1` [Valdecoxib] (stock concentration (mM, diluted 1:100): 10), the figure is 11 (active); as for `Nc1nc(Cl)nc2c1ncn2[C@H]1C[C@H](O)[C@@H](CO)O1` [2-Chloro-2-Deoxyadenosine] (stock concentration (mM, diluted 1:100): 10), -1.81 (inactive).
Consider `CCN1CCC[C@H]1CNC(=O)c1cc(S(N)(=O)=O)ccc1OC` [Levosulpiride] (stock concentration (mM, diluted 1:100): 10), for which the growth sensitivity score was -0.24 (inactive).
Then `Cc1occc(=O)c1O` [Maltol] (stock concentration (mM, diluted 1:100): 10), with -1.16 (inactive); and `C[C@@H]1C[C@H]2[C@@H]3CCC4=CC(=O)C=C[C@]4(C)[C@@]3(F)[C@@H](O)C[C@]2(C)[C@H]1C(=O)CO` [Desoximetasone] (stock concentration (mM, diluted 1:100): 10), with 2.17 (active).
For the compound `CCOC(=O)[C@H](CCc1ccccc1)N[C@@H](C)C(=O)N1[C@H](C(=O)O)C[C@@H]2CCC[C@@H]21` [Ramipril] (stock concentration (mM, diluted 1:100): 10), the growth sensitivity score is 2.05 (active).
As to `O=C1c2c(O)cc(O)cc2OC(c2ccc(O)c(O)c2)C1O` (centres undefined) [Taxifolin] (stock concentration (mM, diluted 1:100): 10.1), the growth sensitivity score was -0.17 (inactive).
As for `CCOC(=O)[C@@]1(CCCCCCOc2ccc(Cl)cc2)CO1` [Etomoxir] (stock concentration (mM, diluted 1:100): 10), the figure is 8.16 (active); as for `CN1[C@@H](CC(=O)c2ccccc2)CCC[C@H]1C[C@H](O)c1ccccc1` [Lobeline hydrochloride] (stock concentration (mM, diluted 1:100): 10), -1.96 (inactive); as for `Cc1nc2n(c(=O)c1CCN1CCC(c3noc4cc(F)ccc34)CC1)CCCC2` [Risperidone] (stock concentration (mM, diluted 1:100): 10), -2.71.
Then `COc1cccc2c1C(=O)c1c(O)c3c(c(O)c1C2=O)C[C@@](O)(C(=O)CO)C[C@@H]3O[C@H]1C[C@H](N)[C@H](O)[C@H](C)O1` [Doxorubicin hydrochloride] (stock concentration (mM, diluted 1:100): 9.4), with 83.6 (active).
Then `CC[C@H](C)C(=O)O[C@H]1C[C@H](O)C=C2C=C[C@H](C)[C@H](CC[C@@H](O)C[C@@H](O)CC(=O)O)[C@H]21` [Pravastatin sodium] (stock concentration (mM, diluted 1:100): 9.5), with 13.6 (active); and `COc1cc(OC)c(C(=O)CCCN2CCCC2)c(OC)c1` [Buflomedil hydrochloride] (stock concentration (mM, diluted 1:100): 8.9), with 0.38 (inactive).
